The source of these data is PubChem BioAssay (NCI).

SMILES strings stand for the structures. This is part of a sample that, as a whole, favours compounds with a hit. Of some 83,000 tested, about 20% had one in any assay.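 In brief: 96-well plates, 48 h treatment, single concentration, percent growth endpoint.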 Unmarked numbers belong to inactive results. Activity calls are given as the source filed them. The calls were made as follows: active = growth percent below 10; inactive = the rest.

Common to all, as to assay: NCI-60 one-dose screen, 48 h (100 = growth as untreated, 0 = no growth, -100 = all killed)
The test system of one test is NCI-H23 lung. To be noted: 10 µM unless noted.
Another test has as its system NCI-H226 lung. Particulars: 10 µM unless noted.
The next test has as its system NCI-H322M lung. To be noted: 10 µM unless noted.
Another test relates to HOP-62 NSCLC. Particulars: 10 µM unless noted.
The test system of the next test is NCI-H460 lung. Particulars: 10 µM unless noted.
In another test the test system is HOP-92 NSCLC. Particulars: 10 µM unless noted.
For another test, the system named is NCI-H522 lung. To be noted: 10 µM.
The next test concerns 786-0 renal. To be noted: 10 µM unless noted.
In another test the test system is COLO 205 colon. Particulars: 10 µM unless noted.
The next test has as its system DU-145 prostate. Particulars: 10 µM unless noted.
The next test concerns K-562 leukemia. Particulars: 10 µM unless noted.
For a further test, the system named is MALME-3M melanoma. To be noted: 10 µM unless noted.
The subject of a further test is MDA-MB-231 breast. To be noted: 10 µM unless noted.
The test system of a further test is RXF 393 renal. Particulars: 10 µM unless noted.
A further test has as its system SF-268 CNS. To be noted: 10 µM unless noted.
For another test, the system named is SF-295 CNS. To be noted: 10 µM unless noted.
Another test has as its system SF-539 CNS. To be noted: 10 µM unless noted.
A further test relates to M14 melanoma. Particulars: 10 µM unless noted.
The test system of another test is UACC-257 melanoma. Particulars: 10 µM unless noted.

Regarding `O=Cc1ccccc1C(=O)O`, the growth was 100% in the test on NCI-H23 lung; 100% in the test with NCI-H226 lung; 96.7% in the test on NCI-H322M lung; 96.7% with HOP-62 NSCLC; 99.5% in the test with NCI-H460 lung; 101% in the test on HOP-92 NSCLC. Besides, the growth in the test with NCI-H522 lung is 96.7%; in the test with 786-0 renal it was 97.4%; with COLO 205 colon it was 112%; in the test with DU-145 prostate, 103%; in the test with K-562 leukemia, 90.5%; in the test with MALME-3M melanoma it was 103%. The growth with MDA-MB-231 breast is 109%; in the test with RXF 393 renal, 125%; in the test on SF-268 CNS, 96.3%; with SF-295 CNS, 96.9%; with SF-539 CNS it was 94.8%; with M14 melanoma, 101%.

Consider `BrC1CC(Br)c2c1c1c(c3c2C(Br)CC3Br)C(Br)CC1Br` (stereo not given), for which the growth in the test with NCI-H23 lung was 99.7%; with NCI-H226 lung it was 101%; with NCI-H322M lung it was 97.7%; with HOP-62 NSCLC, 103%; with NCI-H460 lung, 93.4%; with HOP-92 NSCLC it was 89.9%. For the same compound, the growth in the test on NCI-H522 lung was 84.4%; in the test on 786-0 renal, 116%; in the test with COLO 205 colon it was 105%; in the test on DU-145 prostate, 115%; with K-562 leukemia, 80.9%; with MALME-3M melanoma, 95.7%. In addition, the growth in the test with MDA-MB-231 breast is 98.5%; in the test with RXF 393 renal, 80.3%; in the test on SF-268 CNS, 111%; with SF-295 CNS, 103%; in the test on SF-539 CNS it was 92%; in the test on UACC-257 melanoma, 105%. Also, the growth in the test on M14 melanoma was 97.7%.

As for `COc1cc(OC)c2c(c1Cl)O[C@]1(C2=O)C(OCc2ccccc2)=CC(=O)C[C@H]1C`, the growth was 20.9% with NCI-H23 lung; 45.8% in the test on NCI-H226 lung; 36.4% in the test on NCI-H322M lung; 5.17% (active) in the test with HOP-62 NSCLC; 6.23% (active) in the test on NCI-H460 lung; -16.7% (active) with HOP-92 NSCLC. Further, the growth with NCI-H522 lung is -24.7% (active); in the test with 786-0 renal, 37.8%; with COLO 205 colon it was -32.6% (active); in the test on DU-145 prostate it was 14.7%; in the test with K-562 leukemia it was 2.98% (active); with MALME-3M melanoma, -42.4% (active). In addition, the growth with MDA-MB-231 breast is 12.9%; in the test with RXF 393 renal it was 0.23% (active); with SF-268 CNS, 21.3%; in the test with SF-295 CNS it was -58% (active); in the test with SF-539 CNS, -16.4% (active); in the test with M14 melanoma, 2.91% (active).

In the case of `O=c1ncc(-c2ccc(C(F)(F)F)cc2)c(NC2CCCCCC2)[nH]1`, the growth was 64.9% in the test on NCI-H23 lung; 71.5% in the test with NCI-H226 lung; 90.9% with NCI-H322M lung; 64% with HOP-62 NSCLC; 55.1% in the test on NCI-H460 lung; -2.61% (active) in the test on HOP-92 NSCLC. The growth was 29% with NCI-H522 lung; 76.7% in the test on 786-0 renal; 46.2% in the test with COLO 205 colon; 78.5% in the test with DU-145 prostate; 30% in the test with K-562 leukemia; -26.4% (active) in the test on MALME-3M melanoma. Moreover, the growth in the test with MDA-MB-231 breast was 79%; in the test with RXF 393 renal, 76.4%; in the test on SF-268 CNS, 62.3%; with SF-295 CNS, 3% (active); in the test on SF-539 CNS it was 91.7%; with M14 melanoma it was 34.8%.

In the case of `N#Cc1ncc(-c2ccc(C(F)(F)F)cc2)c(NC2CCCCCC2)n1`, the growth is 29.9% with NCI-H23 lung; 35.1% in the test on NCI-H226 lung; 78.2% in the test with NCI-H322M lung; 43.9% in the test with HOP-62 NSCLC; 29.8% in the test on NCI-H460 lung; -22.6% (active) in the test with HOP-92 NSCLC. In addition, the growth in the test with NCI-H522 lung is -4.74% (active); with 786-0 renal, 37.9%; in the test on COLO 205 colon it was 7.19% (active); with DU-145 prostate, 60.5%; with K-562 leukemia, 13.6%; in the test on MALME-3M melanoma, -49.2% (active). Also, the growth with MDA-MB-231 breast is 56.3%; in the test on RXF 393 renal, 36.6%; with SF-268 CNS, 39.3%; in the test on SF-295 CNS, -29.5% (active); with SF-539 CNS, 74.4%; in the test on M14 melanoma, 22.4%.

Consider `O=C(Nc1ccc(Cl)cc1)Nc1ccccc1CNc1nc(Nc2ccc(OCCN3CCCC3)cc2)ncc1Cl`, for which the growth in the test on NCI-H23 lung was 33.5%; in the test with NCI-H226 lung it was 97%; in the test on NCI-H322M lung, 101%; in the test with HOP-62 NSCLC, 82.2%; in the test on NCI-H460 lung, -77.7% (active); in the test with HOP-92 NSCLC, 72.9%. The growth in the test on NCI-H522 lung was -17% (active); with 786-0 renal, -86.6% (active); in the test on COLO 205 colon it was 37.8%; with DU-145 prostate, -42.9% (active); with K-562 leukemia it was -4.05% (active); in the test on MALME-3M melanoma, -81% (active). The growth in the test on MDA-MB-231 breast was -51% (active); with RXF 393 renal it was -64.6% (active); in the test on SF-268 CNS, 41.7%; with SF-295 CNS it was 89.2%; with SF-539 CNS, 77.6%; in the test on M14 melanoma it was -76.3% (active).

For `CCN(Cc1cccc(S(=O)(=O)[O-])c1)c1ccc(C(=C2C=CC(=[N+](CC)Cc3cccc(S(=O)(=O)O)c3)C=C2)c2ccccc2S(=O)(=O)O)cc1`, the growth in the test with NCI-H23 lung was 97.3%; in the test with NCI-H226 lung it was 93.8%; in the test with NCI-H322M lung, 98.1%; in the test with HOP-62 NSCLC, 99.3%; in the test with NCI-H460 lung, 107%; in the test with HOP-92 NSCLC, 87.3%. Also, the growth in the test on NCI-H522 lung was 99.4%; in the test on 786-0 renal it was 92.7%; in the test with COLO 205 colon, 107%; in the test on DU-145 prostate, 107%; with K-562 leukemia, 90.8%; with MALME-3M melanoma it was 118%. The growth is 100% in the test with MDA-MB-231 breast; 106% in the test with RXF 393 renal; 94.6% in the test on SF-268 CNS; 94.5% with SF-295 CNS; 97.4% in the test on SF-539 CNS; 98.4% with M14 melanoma.

`Cc1ccc(C(NC(=O)c2ccccc2)c2ccc3cccnc3c2O)cc1` (stereo not given): the growth was 23.5% in the test with NCI-H23 lung; -6.24% (active) with NCI-H226 lung; 25.3% in the test on NCI-H322M lung; 17.3% with HOP-62 NSCLC; 4.02% (active) in the test with NCI-H460 lung; 24.8% with HOP-92 NSCLC. Besides, the growth in the test on NCI-H522 lung was -5.42% (active); with 786-0 renal, -14.5% (active); in the test with COLO 205 colon, 29.3%; in the test on DU-145 prostate, 20.7%; in the test with K-562 leukemia, 10.1%; in the test with MALME-3M melanoma, 19.9%. Besides, the growth is 16.5% in the test with MDA-MB-231 breast; 41.8% with RXF 393 renal; 8.85% (active) with SF-268 CNS; 10.3% with SF-295 CNS; 7.53% (active) with SF-539 CNS; -22.9% (active) with M14 melanoma.
